Measured values published in the supplement of paper PMC6555819.

Each sequence was assayed on PPARg:RXRa 90nM:30nM, anti-RXR (NR concentration 90 nM, RXRa partner concentration 30 nM) (assay: PBM binding z-score (relative to random genomic background probes); higher = stronger binding; sequences stand for … in GC…GCGATTGACAGCGTAGAATGAAGG).
How it was run: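 Binding buffer was PBS pH 7.4 with 2% milk, 0.02% Triton X-100, 1 mM DTT, 0.2 mg/mL BSA and 0.4 mg/ml salmon testes DNA. In it, ligand-free nuclear receptor dimers were incubated 1 h on custom Agilent 4×180K protein-binding microarrays carrying double-stranded probes. Antibodies against each partner (one per run) detected binding, and z-scores were calculated against random background probes after regression normalization of scanned fluorescence.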

Sequence | PBM binding z-score
ATCGAAAGGTCGAAGGTGAGTATACCCACCCGAA | 4.33
TCTTGTAGATCAATAGAGGTTACGAAAGTGCGCT | 2.24
TCTTGTTGATCAAGCAGGTTAAGAAAGCCTGAGT | 1.96
CGTCCTAGGTCAAGGTCAGTGAAAGAGACTCGAA | 3.5
GGAACGAGTGCAAAGTTGATAGCATCTGTCGACG | 3.02
TCTAGTTGGTCTCGGAGGTCACACACGACGGGTA | 3.13
CTAACTAGGTCAGAACAGGACAGTGAAGGATGAT | 4.19
TCTTGTAGATCAACAGGAGTTTAAGAAAGATCGA | 1.87
CGTCCACGGTCAATGCTAGGTCAGTGAAAGCATT | -0.669
CCTTACGGGTCACTGACAGGTTAAAGCATTTGGA | 3.25
CCTAGTTGGTCAGGAGGTAACACACCGGATATGA | 0.419
ATAACGAGGGCAATGAGTTGATAGCACGGGTGGC | 0.999
GCGACTGGGGCATAGCAGGTTACCATAAGGTTGG | 0.318
TTACCAAGCTGAGCTGAGGTCGTTGATCCAACTC | -0.597
CGGCCAAGGTCAGAGAGGTCAGTGAATGCCGAGT | 2.75
GGGACTGGGGCAAAGCAGGTTACCATAAGGTTGG | 2.33
TCAGACAAGTGAAGGTAACTCAGGTACGCAGTCG | 2.94
GCTTGTAGATCACGGTTAAGAAAGACTAAGCTAA | 0.156
GTTAGTTGGTCAGTAAAAGGTCACACACCGGTCG | 4.18
TCATATAGGTAAACAGGTGAAAGTTCGTAAGTTA | 7.06
ACTAGTTGGTCAGGTGAGGTCACACACAATTCGG | 1.88
ATCGAAAGGTCGAAGGTGAGAATACCCACCCGAA | 4.31
